Source: PubChem (several laboratories)
In the library only some 4.7% were active in any assay of this set; here they are far more common.
Mtb FBA inh: Mtb FBA enzyme inhibitors, primary screen, biochemical, fluorescence, strain H37Rv; hit rate 2.3% among 360,000; inhibition, % at 1 µM; Fructose-bisphosphate aldolase (Mycobacterium tuberculosis (strain ATCC 25618 / H37Rv)), …; purified M. tuberculosis FBA, fluorescence read-out; in the data active means inhibition above about 27%;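 further: 0% = vehicle and 100% = reference inhibitor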
CCHFV vOTU inh: CCHFV vOTU protease inhibitors, primary screen, biochemical, Pep-AMC substrate, fluorescence; Crimean-Congo hemorrhagic fever virus L polyprotein viral ovarian tumor (vOTU) protease …; AID 651958, 2012; hit rate 0.55% among 370,000; inhibition, % at 11.5 µM; further: 0% = vehicle wells with enzyme and 100% = no enzyme wells
VHR inh abs: VHR1 phosphatase inhibitors, primary screen, biochemical, absorbance, uHTS. Dual specificity protein phosphatase 3 (Homo sapiens), P51452. hit rate 0.52% among 290,000. AID 1654, 2009. inhibition, % at 13.3 µM. recombinant VHR phosphatase, pNPP absorbance; in the data active means inhibition above about 50%
3CLpro inhibitor: SARS-CoV 3CLpro protease inhibitors, primary screen, biochemical, quenched FRET; Replicase polyprotein 1ab (Severe acute respiratory syndrome coronavirus), P0C6X7; recombinant SARS-CoV 3CLpro, quenched FRET peptide cleavage; inhibition, % at 6 µM; hit rate 0.14% among 290,000; AID 1706, 2009; in the data active means inhibition above about 12%
RecA splice inh: Mtb RecA intein splicing inhibitors, primary screen, biochemical, fluorescence, HTS; Protein RecA (Mycobacterium tuberculosis (strain ATCC 25618 / H37Rv)), P9WHJ3; cell-free RecA intein splicing; inhibition, % (test concentration not listed); hit rate 0.75% among 290,000; AID 2221, 2009; in the data active means inhibition above about 30%; inconclusive means no clear call, values can overlap the other calls;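 further: 0% = vehicle wells and 100% = reference inhibitor control wells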
Target sequence (P9WHJ3 whole entry, looked up, canonical isoform): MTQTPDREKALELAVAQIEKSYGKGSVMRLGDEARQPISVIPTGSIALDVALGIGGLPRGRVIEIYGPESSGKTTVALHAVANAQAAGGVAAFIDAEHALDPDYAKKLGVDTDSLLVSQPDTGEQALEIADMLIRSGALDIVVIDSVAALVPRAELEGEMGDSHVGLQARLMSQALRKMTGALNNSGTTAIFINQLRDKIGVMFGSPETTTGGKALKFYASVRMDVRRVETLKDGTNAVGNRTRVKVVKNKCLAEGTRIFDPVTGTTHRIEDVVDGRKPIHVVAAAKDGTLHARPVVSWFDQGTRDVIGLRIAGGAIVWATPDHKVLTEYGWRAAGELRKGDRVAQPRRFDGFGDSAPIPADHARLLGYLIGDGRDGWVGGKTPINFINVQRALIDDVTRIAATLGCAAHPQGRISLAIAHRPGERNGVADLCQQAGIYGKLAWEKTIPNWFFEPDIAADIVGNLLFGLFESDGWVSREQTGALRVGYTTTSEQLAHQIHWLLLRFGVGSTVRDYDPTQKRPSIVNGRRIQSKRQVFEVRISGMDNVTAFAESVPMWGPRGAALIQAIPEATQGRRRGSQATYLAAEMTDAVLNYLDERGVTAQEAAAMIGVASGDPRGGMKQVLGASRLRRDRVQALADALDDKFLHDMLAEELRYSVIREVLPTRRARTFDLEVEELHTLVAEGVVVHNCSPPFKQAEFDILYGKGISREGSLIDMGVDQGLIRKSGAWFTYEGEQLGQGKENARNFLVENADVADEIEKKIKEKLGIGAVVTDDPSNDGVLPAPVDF
GDH-TPI counter: GDH-TPI coupling enzyme inhibitors, primary screen, artefact control for M. tuberculosis FBA inhibitor project, biochemical, absorbance, full deck; GDH-TPI coupled enzyme counterscreen, NADH absorbance; inhibition, % at 4.8 µM; hit rate 1.2% among 360,000;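 further: 0% = DMSO wells and 100% = wells lacking the enzyme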
GFP chromophore: counter-screen: blocks GFP chromophore formation, dose response, counter-screen, biochemical, fluorescence, homogeneous; shares compounds with RecA splice inh; cell-free GFP chromophore formation; EC50, µM; hit rate 83% among 2,100; call rule not given here
Numbers without * were called inactive. Unless noted, no stated cut-off is given here; in the data, active means inhibition above about 30%; inactive means the rest.

`CCN(CCN(C)C)C(=O)c1ccc2c(c1NCCO)C(=O)c1ccccc1C2=O` gave Mtb FBA inh -6.1, CCHFV vOTU inh 1.2, VHR inh abs -4.3, 3CLpro inhibitor -1.3, RecA splice inh 47.9*, GDH-TPI counter 2.5 and GFP chromophore inconclusive.
For CCC(C)[C@H](NC(=O)NC1CCN(Cc2ccccc2)CC1)C(=O)OC (stereo partly specified) the results were Mtb FBA inh -1.3, CCHFV vOTU inh -12.4, VHR inh abs 24.2, 3CLpro inhibitor -1.0, RecA splice inh 38.1*, GDH-TPI counter 4.6 and GFP chromophore >38.
Screening O=C1C(Br)=Cc2cccc3cccc1c23 returned Mtb FBA inh -2.4, CCHFV vOTU inh -2.2, VHR inh abs -3.9, 3CLpro inhibitor -0.3, RecA splice inh 69.9*, GDH-TPI counter 8.6 and GFP chromophore 35.5*.
For O=c1c(O[C@@H]2O[C@H](CO)[C@H](O)[C@H](O)[C@H]2O)c(-c2ccc(O)c(O)c2)oc2cc(O)cc(O)c12 the results were VHR inh abs -10.7.
`CCCc1[nH]nc2c1C(CCc1ccccc1)C(C#N)=C(N)O2` (stereo unspecified) gave Mtb FBA inh 5.5, CCHFV vOTU inh -4.7, VHR inh abs 18.9, 3CLpro inhibitor -0.4, RecA splice inh 55.4*, GDH-TPI counter 17.1 and GFP chromophore 22.2*.
`Cc1ccc(SCc2[nH]nc3c2C(c2ccco2)C(C#N)=C(N)O3)cc1` (stereo unspecified) gave Mtb FBA inh -5.1, CCHFV vOTU inh 4.2, VHR inh abs 1.4, 3CLpro inhibitor -2.7, RecA splice inh 72.6*, GDH-TPI counter -4.6 and GFP chromophore 25.5*.
`Oc1ccc(O)c2c1C1c3ccccc3C2c2ccccc21` gave VHR inh abs 16.5, 3CLpro inhibitor 0.8, RecA splice inh 43.8* and GFP chromophore 10.1*.
Screening Cc1ccc(S(=O)(=O)c2c(C)nn(-c3ccccc3)c2OC(=O)c2ccco2)cc1 returned Mtb FBA inh 0.1, CCHFV vOTU inh -0.7, VHR inh abs 7.6, 3CLpro inhibitor 1.3, RecA splice inh 2.7 and GDH-TPI counter -1.8.
CC1CCCC(C)N1CC(O)COCc1ccccc1 (stereo unspecified) was read as Mtb FBA inh 0.7, CCHFV vOTU inh 0.3, VHR inh abs 5.2, 3CLpro inhibitor -5.6, RecA splice inh -11.7 and GDH-TPI counter -2.6.
`COc1cccc(CNC(=O)C2CCC(CNS(=O)(=O)c3cccc4cccnc34)CC2)c1OC` (stereo unspecified) gave CCHFV vOTU inh -7.1.
`Cc1ccc(-c2n[nH]c(=S)n2/N=C/c2ccc(C(=O)O)cc2)cc1` gave Mtb FBA inh -1.1, CCHFV vOTU inh 8.3, VHR inh abs 26.3, 3CLpro inhibitor -1.3, RecA splice inh -1.6 and GDH-TPI counter 2.9.
`Cc1nn(-c2ccccc2)c(Cl)c1CN(C(=O)CCl)c1ccc(Cl)cc1` gave Mtb FBA inh 1.2, CCHFV vOTU inh -1.7, VHR inh abs 1.9, 3CLpro inhibitor 3.3, RecA splice inh 88.5*, GDH-TPI counter -2.9 and GFP chromophore 2.17*.
Screening CC(C)NC(=O)C(c1ccc(F)cc1)N(C(=O)CCC(=O)Nc1ccccn1)C1CCCC1 (stereo unspecified) returned Mtb FBA inh 0.6, CCHFV vOTU inh 7.0, VHR inh abs 43.9, 3CLpro inhibitor -5.5, RecA splice inh -2.3 and GDH-TPI counter -1.9.
Nc1nc(Nc2ccccc2)sc1C(=O)c1ccccc1 was read as Mtb FBA inh -1.0, CCHFV vOTU inh -1.7, VHR inh abs 12.5, 3CLpro inhibitor 2.0, RecA splice inh 8.3 and GDH-TPI counter 9.2.
For Cc1nn(Cc2ccccc2)c2c1C(c1ccco1)C(C#N)=C(N)O2 (stereo unspecified) the results were Mtb FBA inh 4.2, CCHFV vOTU inh 6.0, VHR inh abs 12.9, 3CLpro inhibitor 1.7, RecA splice inh 54.6*, GDH-TPI counter 2.2 and GFP chromophore 23.2*.
Screening O=C(CCl)Nc1c(C(=O)Nc2ccc3c(c2)OCCO3)oc2ccccc12 returned Mtb FBA inh -2.4, CCHFV vOTU inh 6.0, VHR inh abs 3.6, 3CLpro inhibitor 4.8, RecA splice inh 30.9*, GDH-TPI counter 11.8 and GFP chromophore 3.65*.
For Cc1cc(C(=O)Cn2ncc(Cl)c(Cl)c2=O)c(C)n1CC(F)(F)F the results were Mtb FBA inh -0.9, CCHFV vOTU inh 3.0, VHR inh abs 34.1, 3CLpro inhibitor -1.6, RecA splice inh 36.1*, GDH-TPI counter 7.5 and GFP chromophore 5.97*.
For CC1=NN(c2ccc(S(=O)(=O)O)cc2C)C(=O)C1 the results were Mtb FBA inh -2.3, CCHFV vOTU inh 11.3, VHR inh abs -12.6, 3CLpro inhibitor 5.3, RecA splice inh 91.3*, GDH-TPI counter -8.0 and GFP chromophore 18.4*.
`CCOc1ccc(/C=C2\SC(=S)N(CCC(=O)Nc3ccccc3C(=O)O)C2=O)cc1` gave Mtb FBA inh 0.0, CCHFV vOTU inh 2.4, VHR inh abs 7.2, 3CLpro inhibitor 1.5, RecA splice inh 36.2*, GDH-TPI counter -16.4 and GFP chromophore >38.
O=C1CCN(Cc2ccccc2)CCN1CCO was read as Mtb FBA inh 6.1, CCHFV vOTU inh 3.4, VHR inh abs 10.4, RecA splice inh -0.2 and GDH-TPI counter 10.1.
Screening CC(=O)c1ccc(N(C(=O)Cn2nnc(-c3ccccc3)n2)C(C(=O)NC2CCCCC2)c2ccccn2)cc1 (stereo unspecified) returned Mtb FBA inh 0.2, CCHFV vOTU inh -3.9, VHR inh abs 4.5, 3CLpro inhibitor 1.4, RecA splice inh 1.3 and GDH-TPI counter -0.7.
For Cc1c(/C=N/Nc2nc3ccccc3[nH]2)c2ccccc2n1C the results were Mtb FBA inh 1.3, CCHFV vOTU inh -1.1, VHR inh abs 4.4, 3CLpro inhibitor -1.1, RecA splice inh 38.9*, GDH-TPI counter 32.4* and GFP chromophore 12*.
CC(C)CC(=O)/C(=C/c1ccc(N(C)C)cc1)n1cncn1 was read as Mtb FBA inh -13.5, CCHFV vOTU inh 9.4, 3CLpro inhibitor -3.6, RecA splice inh -0.9 and GDH-TPI counter 12.4.
Screening O=C(O)c1ccc(N2C(=O)/C(=C/c3ccc(-c4ccc([N+](=O)[O-])cc4)o3)C=C2c2ccccc2)cc1 returned Mtb FBA inh -3.5, VHR inh abs 97.0, 3CLpro inhibitor 0.8, RecA splice inh 32.2*, GDH-TPI counter -5.2 and GFP chromophore >38.
